Reference: PubChem BioAssay (NCI)
Compounds without any hit were thinned out: in the full panel of roughly 79,000, 15% have a hit. Activity calls are given as the source filed them. Rule as the data show it: active = growth inhibition above about 70%; inactive = the rest.

What was measured:
[1] = NCI Yeast Anticancer Drug Screen. Data for the rad50 strain (AID 155);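 also: 0% = growth of vehicle-only cultures of the same strain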; settings: S. cerevisiae rad50 strain growth inhibition; at 50.0 µM; stronger effect = higher value
In short: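 Readout: growth inhibition relative to vehicle-treated cultures. Compound exposure was carried out in a genetically defined yeast strain deficient in DNA damage repair.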

[2] = NCI Yeast Anticancer Drug Screen. Data for the mec2-1 strain (AID 157); settings: S. cerevisiae mec2-1 strain, at 50.0 µM, stronger effect = higher value
In short: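 Yeast mec2-1 mutant treated with compound. Readout: growth inhibition vs vehicle controls.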

[3] = NCI Yeast Anticancer Drug Screen. Data for the sgs1 mgt1 strain (AID 161);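 also: 0% = growth of cultures given vehicle only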; settings: S. cerevisiae sgs1 mgt1 strain, at 50.0 µM, stronger effect = higher value
In short: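 Genetically altered yeast, compound exposure, growth inhibition relative to vehicle.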

[4] = NCI Yeast Anticancer Drug Screen. Data for the cln2 rad14 strain (AID 165);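 also: 0% = growth equal to vehicle treated cultures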; settings: S. cerevisiae cln2 rad14 strain, at 50.0 µM, stronger effect = higher value
In short: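 cln2 rad14 yeast strain; compound exposure; growth inhibition read vs vehicle controls.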

[5] = NCI Yeast Anticancer Drug Screen. Data for the mlh1 rad18 strain (AID 175); settings: S. cerevisiae mlh1 rad18 strain growth inhibition; at 50.0 µM; stronger effect = higher value
In short: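 Yeast w/ defined DNA-repair lesions; compound exposure; growth vs vehicle controls → % inhibition.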

[6] = NCI Yeast Anticancer Drug Screen. Data for the bub3 strain (AID 167); settings: S. cerevisiae bub3 mutant strain, at 50.0 µM, stronger effect = higher value
In short: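 Readout: yeast growth inhibition, expressed relative to vehicle-only wells. The test organism is a mutant strain from a panel with lesions in DNA repair or checkpoint genes.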

Measured: growth inhibition

CCOc1ccc(C(C)c2cc3c(cc2OCCO)OCO3)cc1 (stereo not given)
inactive: [1] 28.6% | [2] 29.2% | [3] 69% | [4] 59.9% | [5] 68.5%

COC(=O)c1nn2c(=O)n(C(C)=O)c3ccccc3c2c1C(=O)OC
inactive: [1] 27.2% | [2] 4.85% | [3] 9.65% | [4] 15.8% | [5] 24.6%

CC(=O)Nc1ccc(S(=O)(=O)n2c(=O)oc3cc(Br)ccc32)cc1
inactive: [1] 7.4% | [2] 3.35% | [3] -7% | [4] 2.35% | [5] 0.65%

N#CC1CNC(=S)N=C1c1ccccc1 (stereo not given)
inactive: [1] 11.5% | [2] 17.8% | [3] 17.9% | [4] -74.6% | [5] 12.1%

CC(=O)Nc1ccc(NC(=O)c2cccc3ccccc23)cc1
inactive: [1] -5.1% | [2] 13% | [3] 13.8% | [4] -12.8% | [5] 32.1%

CCOC(=O)C(NC(=O)CC)(C(F)(F)F)P(=O)(OCC)OCC (stereo not given)
inactive: [1] -22.5% | [2] -12.3% | [3] -35.7% | [4] -11.8% | [5] -9.35%

CCc1cc2c(c3c1CCC3=O)CC1(Cc3ccc(C)cc3C1)C2 (stereo not given)
inactive: [1] -47.1% | [2] -54.5% | [3] -32.5% | [4] -21.6% | [5] -44.7%

O=C(Nc1nnc(C(F)(F)F)s1)c1c(F)cccc1F
inactive: [1] 7.75% | [2] 16.7% | [3] 24.9% | [4] 19.5% | [5] 30.1%

Clc1ccc(-c2nc(CSc3ccccn3)cs2)cc1
inactive: [1] 13.7% | [2] -12.4% | [3] 49.5% | [4] -22.2% | [5] -6.8%

Cc1cc2nc3c(=O)[nH]c(=O)nc-3n(CCN(CCO)CCO)c2cc1Cl
inactive: [1] 58.9% | [2] 7.95% | [3] 48.3% | [4] 14.8% | [5] 17.8%

O=c1[nH]c2cc([N+](=O)[O-])ccc2nc1/C(=N/Nc1ccccc1)C(O)c1ccc(Cl)cc1Cl (stereo not given)
inactive: [1] 41% | [2] 3.6% | [3] -11.6% | [4] -20.2% | [5] 34.7%

CC(SC(C)C(=O)N/N=C/C=C\c1ccccc1)C(=O)N/N=C\C=C\c1ccccc1 (stereo not given)
inactive: [1] 15.1% | [2] 5% | [3] 1.05% | [4] 7.8% | [5] 33.7%

C/C(CC(c1ccccc1)c1ccccc1)=N\Nc1ccc([N+](=O)[O-])cc1[N+](=O)[O-]
inactive: [1] 13.4% | [2] 3.95% | [3] 14.4% | [4] 19.2% | [5] 8.55%

Cc1cc2c(CC(=O)O)[nH]nc2c(C(=O)O)c1C
inactive: [1] 1.4% | [2] -10.4% | [3] -13.2% | [4] 4.8% | [5] -0.55%

Cc1ccc(NC(=O)c2cc3cc(N=Nc4ccc(Br)cc4)ccc3oc2=O)cc1
inactive: [1] 16% | [2] 28.1% | [3] 12.4% | [4] 23.1% | [5] 15.8%

CC12CCC3C(CCC4CCCCC43C)C1CC/C2=N\O (stereo not given)
inactive: [2] 45.6% | [4] 39.8%
active: [1] 90.2% | [3] 79.8% | [5] 96.5%

CCOC(=O)c1nc2cc(N3CCOCC3)c(F)cc2[nH]c1=O
inactive: [1] 16.9% | [2] 23.6% | [3] 23.2% | [4] 3.45% | [5] 34%

CCOC(=O)/N=[N+](\[O-])c1ccccc1
inactive: [1] 64.5% | [2] 46.9% | [3] 57.6% | [4] 11.9%
active: [5] 86.8%

O=c1[nH]cnc2nn(C3OC(CO)C(O)C3O)cc12 (stereo not given)
inactive: [1] -20.4% | [2] 12.9% | [3] -6.85% | [4] -5.65% | [5] -18.9%

c1ccc2c[n+](CCCC[n+]3ccc4ccccc4c3)ccc2c1
inactive: [1] 46.5% | [2] 17.1% | [3] 22.4% | [4] 12.4% | [5] 44.8%

O=[N+]([O-])c1ccc(N/N=C/CCCCO)c([N+](=O)[O-])c1
inactive: [1] 13.3% | [2] -4.65% | [3] -0.6% | [4] -30.6% | [5] -5.8%

NC(Cc1ccc(F)cc1)(C(=O)O)c1ccccc1 (stereo not given)
inactive: [1] 5.2% | [2] 28.5% | [3] 8.55% | [4] -23.4% | [5] 28.8%

Fc1ccc2nc3ccccc3c(SCCNCCSc3c4ccccc4nc4ccc(F)cc34)c2c1
inactive: [1] 43.4% | [2] -4.75% | [3] 17% | [4] 16.1% | [5] 35.2%

C/C(=C/C(=O)O)CC/C=C(/C)C(=O)O
inactive: [1] -0.15% | [2] -5.1% | [3] -1.25% | [4] 21.4% | [5] 4.9%

Cc1cccc(OCCCCCl)c1
inactive: [1] -18% | [2] -9.7% | [3] -8.25% | [4] 10.4% | [5] -9.3%

Nc1ccc(S(=O)(=O)CCO)cc1
inactive: [1] 1.1% | [2] -7.5% | [3] 4.65% | [4] 4.45% | [5] 3.6%

CCCCOCCOCCO
inactive: [1] -18.2% | [2] -21.6% | [3] -15.7% | [4] -14.7% | [5] 1.5%

CCS(=O)(=O)CC(C)O (stereo not given)
inactive: [1] 13.7% | [2] -11.3% | [3] -4.2% | [4] 10.1% | [5] -7.95%

CC1(C)C2(SCCS2)C(C)(C)C12SCCS2
inactive: [1] 22.9% | [2] 3.05% | [3] 17.9% | [4] 3.75% | [5] 5.4%

CCN1CCNC(=O)C1c1ccccc1 (stereo not given)
inactive: [1] -9.3% | [2] 16.1% | [3] -17.2% | [4] 1.35% | [5] 1.05%

Cc1ccc(/C=C/C(=O)c2sc(C(N)=S)nc2C)cc1
inactive: [1] 35.9% | [2] 14.2% | [3] 8.15% | [4] 16.3% | [5] 39%

CC(=O)Nc1ccccc1Cc1nc2ccccc2c(=O)[nH]1
inactive: [1] 15.7% | [2] 12.6% | [3] 25.1% | [4] 7.9% | [5] 16.8%

CC(C)(C)C(=O)C(Cc1ccccc1)C(=O)C(C)(C)C
inactive: [1] 2.6% | [2] -11.8% | [3] 2.15% | [4] 16.8% | [5] -1.95%

Cc1nc2cncnc2n(CCN2CCOCC2)c1=O
inactive: [1] 15.1% | [2] 16.2% | [3] 23.2% | [4] -2.35% | [5] 20.4%

C=CCN=C1NC(=O)C(CC(=O)Nc2ccc(C)cc2)S1 (stereo not given)
inactive: [1] -22.6% | [2] -0.25% | [3] 0.25% | [4] 17.4% | [5] 7.65%

COc1ccc2c(ccc[n+]2CC(=O)c2ccc(SC)cc2)c1
inactive: [1] 1.9% | [2] 12.3% | [3] 20.1% | [4] 21.4% | [5] 0.75%

COC(=O)c1ccc(NC(=O)c2cc(OC)c(OC)c(OC)c2)cc1
inactive: [1] -24.3% | [2] -24.1% | [3] -19.4% | [4] -5.05% | [5] -24%

O=C(Nc1ccc(Cl)cc1)Nc1nnc2nc(CC(=O)c3cccc([N+](=O)[O-])c3Cl)c(=O)[nH]n12
inactive: [1] -9.45% | [2] 11.4% | [3] 2.95% | [4] -0.4% | [5] 9.55%

O=C1Cc2c([nH]c3ccccc23)-c2ccccc2N1
inactive: [1] 25.1% | [2] 13.9% | [3] 13.8% | [4] 5.05% | [5] 21.1%

CSc1ccc(OC(=O)NC2CCCCC2)cc1C
inactive: [1] 7.5% | [2] 22.4% | [3] 13.6% | [6] 28.6% | [5] 14.8%

COCC(C)OC(=O)c1ccccc1Cl (stereo not given)
inactive: [1] 7.65% | [2] 10.3% | [3] 5.95% | [6] 21.1% | [5] 24.3%

COCc1nc2c(=O)[nH]c(N)nc2[nH]c1=O
inactive: [1] 2.55% | [2] -3.55% | [3] -4.8% | [6] 1.7% | [5] 1.1%

CC[N+](CC)(CC)CCO
inactive: [1] -11.6% | [2] -23.6% | [3] -10.9% | [6] -11.5% | [5] -18.5%

CCCCCCCC/C=C\CCCCCCCCCCCC(=O)O
inactive: [1] -5.7% | [2] 5.75% | [3] 0.4% | [6] -17% | [5] -6.25%

CC1(C)OC[C@@H](N)[C@@H](O)CO1
inactive: [1] -9.35% | [2] 12.6% | [3] 0.05% | [6] 0.55% | [5] 1.95%

CCCC(=O)Oc1ccc(Cl)cc1
inactive: [1] 12.9% | [2] -4.45% | [3] 1.35% | [6] 1.45% | [5] -6.65%

CN(C)C=Nc1cc2c(cc1Br)-c1ccccc1C2=O
inactive: [1] 3.05% | [2] 10.3% | [3] 4.4% | [6] 2% | [5] -15.7%

CCCCCCCCCCCCCCCCCCNC(=O)c1c(Br)c(Br)cc(Br)c1C(=O)O
inactive: [1] -1.45% | [2] 8.55% | [3] 13.2% | [6] -3.7% | [5] 6.75%
